Measured values as given in the supplement of paper PMC6555819.

What was measured:
Experiment in all cases: PBM binding z-score (relative to random genomic background probes); higher = stronger binding; sequences stand for … in GC…GCGATTGACAGCGTAGAATGAAGG
[1] = system: FXR:RXRa (NR concentration 270 nM, RXRa partner concentration 90 nM)
Outline: (§1)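 Custom Agilent 4×180K protein-binding microarrays carried double-stranded probes, each with a 34-nt variable region. These regions held direct-repeat seeds, single-nucleotide variants, half-site ablations and random human genomic background sequences. Ligand-free nuclear receptor dimers were incubated on the arrays for 1 h, antibodies against each partner (one per run) detected binding, and scanned fluorescence was regression-normalized. Binding z-scores take the random background probes as reference.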

[2] = system: LXRa:RXRa (NR concentration 270 nM, RXRa partner concentration 90 nM)
Outline: as §1

[3] = system: LXRa homodimer (NR concentration 270 nM)
Outline: as §1

[4] = system: LXRb:RXRa (NR concentration 270 nM, RXRa partner concentration 90 nM)
Outline: as §1

[5] = system: LXRb homodimer (NR concentration 270 nM)
Outline: as §1

[6] = system: PPARa:RXRa (NR concentration 270 nM, RXRa partner concentration 90 nM)
Outline: as §1

[7] = system: PPARg:RXRa (NR concentration 180 nM, RXRa partner concentration 90 nM)
Outline: as §1

[8] = system: PPARg:RXRa 270nM:90nM, anti-RXR (NR concentration 270 nM, RXRa partner concentration 90 nM)
Outline: as §1

[9] = system: PPARg:RXRa 30nM:10nM, anti-RXR (NR concentration 30 nM, RXRa partner concentration 10 nM)
Outline: as §1

[10] = system: PPARg:RXRa 90nM:30nM, anti-RXR (NR concentration 90 nM, RXRa partner concentration 30 nM)
Outline: as §1

[11] = system: PPARg:RXRa DBDmut IVT, anti-RXR (DBD mutation: RXRa K156A/R161A, NR concentration 270 nM, RXRa partner concentration 90 nM)
Outline: as §1

[12] = system: PPARg:RXRa IVT, anti-PPARg (NR concentration 270 nM, RXRa partner concentration 90 nM)
Outline: as §1

[13] = system: PPARg DBDmut:RXRa IVT, anti-PPARg (DBD mutation: PPARg1 K132A/R137A, NR concentration 270 nM, RXRa partner concentration 90 nM)
Outline: as §1

[14] = system: PPARg DBDmut IVT, anti-PPARg (DBD mutation: PPARg1 K132A/R137A, NR concentration 270 nM)
Outline: as §1

[15] = system: PPARg homodimer (NR concentration 180 nM)
Outline: as §1

[16] = system: PXR:RXRa (NR concentration 270 nM, RXRa partner concentration 90 nM)
Outline: as §1

[17] = system: PXR homodimer (NR concentration 270 nM)
Outline: as §1

[18] = system: RARa:RXR (NR concentration 270 nM, RXRa partner concentration 90 nM)
Outline: as §1

[19] = system: RARa homodimer (NR concentration 270 nM)
Outline: as §1

[20] = system: RARb:RXRa (NR concentration 270 nM, RXRa partner concentration 90 nM)
Outline: as §1

| Sequence | PBM binding z-score [1] | PBM binding z-score [2] | PBM binding z-score [3] | PBM binding z-score [4] | PBM binding z-score [5] | PBM binding z-score [6] | PBM binding z-score [7] | PBM binding z-score [8] | PBM binding z-score [9] | PBM binding z-score [10] | PBM binding z-score [11] | PBM binding z-score [12] | PBM binding z-score [13] | PBM binding z-score [14] | PBM binding z-score [15] | PBM binding z-score [16] | PBM binding z-score [17] | PBM binding z-score [18] | PBM binding z-score [19] | PBM binding z-score [20] |
| --- | --- | --- | --- | --- | --- | --- | --- | --- | --- | --- | --- | --- | --- | --- | --- | --- | --- | --- | --- | --- |
| ATCTCTAGGTAACAAGTTCAGTCAAAGAGAGGAC | 0.865 | 0.77 | 0.75 | 0.867 | 0.743 | 1.5 | 1.4 | 2.12 | 1.16 | 1.85 | 3.46 | 2.97 | 1.25 | 1.27 | 1.63 | 1.77 | 2.04 | 1.1 | 1.66 | 1.62 |
| TCGAGTAGGTTACTCGGGGCATTCAGCCAACATA | 0.333 | 0.921 | -0.382 | 0.814 | -0.722 | 1.13 | 0.392 | 1.33 | 1.41 | 0.94 | 3.23 | 2.79 | -0.543 | -0.378 | -0.112 | 0.641 | -0.427 | 0.651 | -1.03 | 0.57 |
| AATACAGGGTCACTAGCCCAGAGTAGGTACGAAT | 5.41 | 4.89 | 1.13 | 3.8 | 0.946 | 5.41 | 5.91 | 5.2 | 2.09 | 4.01 | 2.81 | 4.3 | 1.88 | 0.703 | 2.29 | 2.92 | 0.113 | 3.64 | 1.11 | 4.08 |
| GGAACGAGGGTAAGTTGATAGCAGAGTTTGATGG | -0.0165 | -0.0993 | -0.232 | -0.276 | -0.358 | 0.189 | 0.422 | 0.00426 | -0.0948 | -0.0902 | 1.59 | 0.763 | 0.619 | 0.0122 | 0.193 | 0.0431 | 0.405 | -0.00911 | 0.262 | 0.727 |
| AATACAGGGTCATCGTAGGCCAGAGCACGCACAG | 7.49 | 6.27 | 2.28 | 4.72 | 1.31 | 5.79 | 6.53 | 6.08 | 3.29 | 4.98 | 2.92 | 4.29 | 2.99 | 0.869 | 3.33 | 4.96 | 0.778 | 5.48 | 0.827 | 4.21 |
| CCTTACGGGTGAAGGTTATAGCACGGGTGGTACG | 0.149 | 0.504 | -0.127 | 0.0957 | -0.349 | 1.61 | 1.09 | 1.51 | -0.0216 | 0.958 | 0.6 | 1.31 | -0.607 | -1.16 | 0.456 | 0.216 | -0.0716 | 0.732 | 0.409 | 1.31 |
| GGAACGAGGGCATTCGGGTTGATAGCATGGCGAT | 1.28 | 1.22 | -0.291 | 0.287 | -0.152 | 1.74 | 0.887 | 0.703 | -0.367 | 0.323 | 2.77 | 2.27 | 0.359 | -0.376 | 0.523 | 3.69 | 2.77 | 0.733 | -0.569 | 1.86 |
| ATATGTAGGTTACATCCGGGTCCTTCAGGCTATG | 0.21 | 1.72 | 0.152 | 0.684 | 0.758 | 3.17 | 5.07 | 4.1 | 2 | 3.63 | 7.33 | 7.38 | 2.34 | 1.87 | 0.864 | 0.482 | 0.298 | 0.744 | 0.322 | 0.999 |
| TCATATAGGTAAATGGTGAAAGTCGGTGTGGTAA | 0.818 | 1.03 | 0.217 | 0.846 | -0.047 | 1.6 | 1.54 | 3.44 | 4.15 | 3.96 | 3.92 | 2.4 | 0.569 | 0.625 | 1.49 | 0.445 | 0.609 | 0.554 | 1.52 | 0.243 |
| CTCGAAAGGTCGGTTGAGCTGAGTATACGGATAA | 1.24 | 0.827 | -0.605 | 0.855 | -0.258 | 2 | 0.00937 | 0.523 | -0.12 | 0.207 | 0.0426 | 0.318 | -0.21 | -0.532 | 0.0115 | 0.392 | -0.439 | 0.834 | 0.167 | 2.58 |
| GCTGCCAGGTCAACTGATGGTCAGCTAAAGCTCG | 4.84 | 3.82 | 0.113 | 2.73 | 0.00556 | 4.4 | 2.42 | 3.09 | 0.281 | 1.61 | 2.71 | 2.73 | 0.45 | -0.276 | 4.33 | 2.76 | -0.337 | 4.22 | -0.0772 | 4.46 |
| AGTCAAAGTTCTCTAGGTAACGTAAGATTCAGCT | 0.109 | -0.065 | 0.22 | 0.0719 | -0.356 | 0.668 | 0.831 | 1.19 | 0.092 | 0.81 | 1.68 | 2.51 | 0.928 | 0.591 | 0.225 | 0.000883 | 0.167 | 0.366 | 0.183 | 0.732 |
| CCTAGGAGGACAGAAGGTCAGAGCTGTCCGCTTT | 1.3 | 1.59 | 0.0675 | 1.11 | -0.837 | 1.93 | 0.741 | 2.08 | -0.108 | 1.7 | 0.0548 | 0.781 | -1.45 | -0.918 | 0.868 | 1.59 | -0.0903 | 1.98 | 0.629 | 3.02 |
| CCTCGGAGGACAACAGGAGGACAGAGCTGCCAGA | 0.107 | 0.0624 | -0.1 | -0.555 | -1.29 | -0.58 | 0.442 | -0.396 | -0.625 | -0.907 | -0.583 | -0.273 | -0.847 | -1.93 | -0.324 | -0.247 | -0.0933 | -0.0397 | -0.0805 | 1.09 |
